Test results published in PubChem BioAssay (NCI).
The panel holds about 83,000 compounds, 20% with a hit somewhere; the sample as a whole holds those more often.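 Growth was measured after 48 h exposure to one concentration of compound in 96-well plates. Values under 10 count as active.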 A number with no mark means an inactive call. Calls of active or inactive are those of the source.

Key:
Test in all cases: NCI-60 one-dose screen, 48 h (100 = growth as untreated, 0 = no growth, -100 = all killed)
Settings in all cases: 10 µM unless noted
DU-145 prostate = tested on: DU-145 prostate
K-562 leukemia = tested on: K-562 leukemia
MALME-3M melanoma = tested on: MALME-3M melanoma
MDA-MB-231 breast = tested on: MDA-MB-231 breast
RXF 393 renal = tested on: RXF 393 renal
SF-268 CNS = tested on: SF-268 CNS
SF-295 CNS = tested on: SF-295 CNS
SF-539 CNS = tested on: SF-539 CNS
UACC-257 melanoma = tested on: UACC-257 melanoma
M14 melanoma = tested on: M14 melanoma

| Structure (SMILES) | growth (DU-145 prostate) | growth (K-562 leukemia) | growth (MALME-3M melanoma) | growth (MDA-MB-231 breast) | growth (RXF 393 renal) | growth (SF-268 CNS) | growth (SF-295 CNS) | growth (SF-539 CNS) | growth (UACC-257 melanoma) | growth (M14 melanoma) |
| --- | --- | --- | --- | --- | --- | --- | --- | --- | --- | --- |
| CN1CCN(Cc2ccc(NC(=O)c3cncc(C#Cc4cnc5ccc(N6CCOCC6)nn45)c3)cc2C(F)(F)F)CC1 | -84.7% (active) | -0.943% (active) | -86.2% (active) | -56.4% (active) | -77.9% (active) | -62.1% (active) | -84.8% (active) | -90.8% (active) | -29.5% (active) | -74.4% (active) |
| CNC(=O)c1cc(N2CCc3cc(NC(=O)Nc4ccc(N5CCN(C)CC5)c(C(F)(F)F)c4)ccc32)ccn1 | 84.6% | 0.938% (active) | 67.8% | 74.3% | -16% (active) | 80.4% | -49.8% (active) | 16.8% | 104% | 61.6% |
| N#Cc1c(-c2cccs2)c(C#N)c(=O)n(Cc2nc3ccccc3[nH]2)c1N | 111% | 101% | 107% | 82.4% | 94.4% | 104% | 107% | 97.7% | 110% | 98.4% |
| COc1cc2cc(Oc3ccc(NC(=O)Nc4ccc(F)c(C(F)(F)F)c4)cc3)c(C)nc2cc1OCCN(C)C | 106% | 3.63% (active) | 92.7% | 103% | 76.5% | 98.5% | 104% | 102% | 105% | 95.7% |
| O=C(CSc1nc2ccccc2c(=O)n1-c1ccc(S(=O)(=O)Nc2ccc(Cl)nn2)cc1)Nc1ccc(S(=O)(=O)Nc2ccc(Cl)nn2)cc1 | 107% | 88.1% | 102% | 102% | 102% | 101% | 102% | 103% | 101% | 111% |
| O=C(COc1ccc(/C=C2\C(=O)Nc3cc(Cl)ccc32)cc1)Nc1ccc(Cl)cc1 | 85.9% | 32.8% | 98.7% | 82.8% | 76.4% | 72.6% | 66% | 66.8% | 78.4% | 22.1% |
| Cc1ccc2c(n1)C(=O)C(Cl)=C(Nc1cc(C(F)(F)F)cc(C(F)(F)F)c1)C2=O | 95.3% | 4.18% (active) | 47.9% | 87.1% | 74.5% | 87.1% | 95.7% | 93.9% | 75.2% | 89.9% |
| C/C(CC1(O)C(=O)Nc2ccccc21)=N\O (stereo not given) | 109% | 99.6% | 96.2% | 94.8% | 103% | 98.3% | 98.6% | 94.7% | 105% | 97.9% |
| Cc1ccsc1[C@H]1c2[nH]c3ccccc3c2C[C@H]2C(=O)N(CCCCCCC(=O)NO)CC(=O)N12 | 90.6% | 58.2% | 25.6% | 96.8% | 85.9% | 105% | 95.1% | 77.9% | 76% | 86.4% |
| CCCc1cc2cc(-n3nc(CC)c4c3CC(C)(C)CC4=O)cc(NC3CCC(O)CC3)c2c(=O)[nH]1 (stereo not given) | 40.2% | 10.9% | 8.74% (active) | 7.65% (active) | -15.8% (active) | 49.3% | 28.5% | 4.55% (active) | 29.1% | 27.2% |
| NC(N)=NS(=O)(=O)c1ccc(N=Nc2c(N)nn(-c3ccc([N+](=O)[O-])cc3[N+](=O)[O-])c2N)cc1 | 107% | 87.4% | 106% | 102% | 89% | 100% | 108% | 95% | 103% | 102% |
| CCCN1C=C/C(=C\C(=O)n2ccc3ccccc32)c2ccccc21 | 87.7% | 56.9% | 104% | 76.2% | 97.6% | 96.4% | 83.1% | 88.2% | 102% | 95.4% |
| Cc1ccc2c(n1)C(=O)C(Cl)=C(Nc1ccc(C)c(C)c1)C2=O | 6.17% (active) | 4.14% (active) | 85.4% | 49.3% | 85.7% | 79.1% | 44.7% | 59.9% | 16% | 42.5% |
| COC(=O)CCCNCCCn1ccc2cc(NCc3cccc(-c4ccccc4)c3C)ccc21 | 86.2% | -1.36% (active) | 75.2% | 68.3% | 71.9% | 82.9% | 64.5% | 77.8% | 81.6% | 68.1% |
| NC(=O)c1ncn2c(=O)n(CCF)nnc12 | 38.6% | 26.7% | 72.8% | 66.8% | 96.6% | 57.3% | 34.7% | 63.9% | 80.9% | 33.9% |
| O=C(N/N=C\c1ccc([N+](=O)[O-])cc1)c1ccc2nc(-c3ccc(Br)cc3)[nH]c2c1 | 28.2% | 2.69% (active) | 6.94% (active) | 62.4% | 11.5% | 44.7% | 25.1% | 28.2% | 18.2% | 3.52% (active) |
